Reference: the supplement of paper PMC8253809
“And” between values parts separate entries of the source, which are not always exact repeats. Equal values may be shown once.

Legend:
Assay in all cases: growth inhibition (% activity, log2 RLU normalised to DMSO / staurosporine); higher = more growth inhibition
Details in all cases: 33 µM
DIPGX29 = tested on: DIPGX29 (H3.3 K27M diffuse intrinsic pontine glioma line)
In short: (§1)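 In triplicate, pHGG cell lines and H9-derived neural stem cells were treated for 7 days at 37 °C, 5% CO2 with approved drugs at a single final concentration of about 33 μM, added by pin tool. CellTiter-Glo luminescence, after log2 transformation, was normalised on each plate to % activity between solvent and positive control wells. Growth inhibition is reported as the median across replicates.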

DIPGX37 = tested on: DIPGX37 (H3.3 K27M diffuse intrinsic pontine glioma line)
In short: as §1

DIPGX7 = tested on: DIPGX7 (H3.3 K27M diffuse intrinsic pontine glioma line)
In short: as §1

DIPGX9 = tested on: DIPGX9 (diffuse intrinsic pontine glioma line)
In short: as §1

HGGX39 = tested on: HGGX39 (paediatric high-grade glioma line)
In short: as §1

HGGX6 = tested on: HGGX6 (H3.3 G34R paediatric high-grade glioma line)
In short: as §1

HNSC = tested on: HNSC
In short: as §1

SUDIPGIV = tested on: SUDIPGIV (diffuse intrinsic pontine glioma line)
In short: as §1

SUDIPGVI = tested on: SUDIPGVI (diffuse intrinsic pontine glioma line)
In short: as §1

SUDIPGXIII = tested on: SUDIPGXIII (diffuse intrinsic pontine glioma line)
In short: as §1

SMILES | growth inhibition (DIPGX29) | growth inhibition (DIPGX37) | growth inhibition (DIPGX7) | growth inhibition (DIPGX9) | growth inhibition (HGGX39) | growth inhibition (HGGX6) | growth inhibition (HNSC) | growth inhibition (SUDIPGIV) | growth inhibition (SUDIPGVI) | growth inhibition (SUDIPGXIII)
CC1(C)O[C@@H]2C[C@H]3[C@@H]4C[C@H](F)C5=CC(=O)C=C[C@]5(C)[C@@]4(F)[C@@H](O)C[C@]3(C)[C@]2(C(=O)CO)O1 | 5.9% | 6.05% | 2.96% | 7.24% | 5.97% | 3.53% | 1.69% | 1.18% | 3.97% | -0.393%
CCC(NC(C)C)C(O)c1ccc(O)c(O)c1 (stereo not given) | 2.91% | 3.09% | 1.03% | 1.97% | 2.82% | 5.22% | 3.15% | 1.08% | 5.58% | 1.21%
CC=CC1=C(C(=O)O)N2C(=O)[C@@H](NC(=O)[C@H](N)c3ccc(O)cc3)[C@H]2SC1 | -1.6% | 0.508% | -0.595% | 0.543% | -1.99% | 1.84% | -1.83% | -0.89% | 0.277% | -12.4%
CCn1cc(C(=O)O)c(=O)c2cc(F)c(N3CCNCC3)cc21 | -0.303% | 1.84% | 0.79% | 0.854% | 3.3% | 2.09% | 3.22% | -0.867% | 0.897% | 3.56%
CCCCC(=O)O[C@H]1CC[C@H]2[C@@H]3CCc4cc(O)ccc4[C@H]3CC[C@]12C | 2.95% | 4.39% | 2.96% | 8.03% | 1.99% | -1.05% | 72.8% | 2.52% | -2.97% | 1.55%
CS(=O)(=O)OCCCCOS(C)(=O)=O | 1.61% | 2.89% | 1.75% | 1.86% | 3.01% | 2.25% | -0.43% | 0.215% | 0.662% | 0.839%
COc1cc2nccc(Oc3ccc(NC(=O)C4(C(=O)Nc5ccc(F)cc5)CC4)cc3)c2cc1OC | 2.36% | 6.14% | 9.24% | 6.67% | 4.78% | 17.7% | 42% | 0.288% | 5.98% | 2%
CCCN(CCC)CCc1cccc2c1CC(=O)N2 | -1.21% | -2.23% | 1.15% | 0.189% | 2.83% | -2.51% | 0.584% | 0.852% | 2.13% | -0.826%
CC1(C)S[C@@H]2[C@H](NC(=O)[C@H](N)c3ccccc3)C(=O)N2[C@H]1C(=O)O | 0.915% and -0.852% | 0.428% and -3.6% | -0.263% and 0.439% | 2.01% and -1.14% | 0.0853% and 0.776% | 0.491% and -0.506% | -1.66% and -0.947% | 0.0994% and -1.08% | 1.4% and -3.54% | 0.006% and 0.466%
O=C1OC(CN2CCOCC2)CN1/N=C/c1ccc([N+](=O)[O-])o1 (stereo not given) | -1.53% | 1.22% | -0.714% | -0.52% | -0.169% | 0.852% | -1.5% | -2.29% | -0.066% | -18.3%
